Rows were chosen to be rich in hits. Some 12% of all compounds tested hit in one or more screens of this group.
Pf growth 48h: inhibits P. falciparum growth in the first generation, 48 h; P. falciparum luciferase growth in erythrocytes, 48 h; Potency, µM (series often up to 28.7 µM), without a hit: at the highest dose activity change, negative = inhibition, hits mostly inhibitors; 5.9% of 310,000 active; also: % is scaled to controls: 0 for no effect and ±100 for the full control effect
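Parasite viability was followed by luminescence of a genomically integrated firefly luciferase. Cultures held 0.1% parasitemia at 2% hematocrit (final), incubated under 5% CO2 at 37 C.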
Pf growth 96h: P. falciparum growth inhibition at 96 hour, primary screen for plastid delayed-death inhibitors. P. falciparum luciferase reporter growth, 96 h. Potency, µM (top dose mostly 28.7 µM), for the others: at the top dose activity change, negative = inhibition, hits mostly inhibitors. 6.9% of 320,000 active. AID 504834; also: % is scaled to controls: 0 for no effect and ±100 for the full control effect
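Compounds incubated with erythrocytes infected by luciferase-expressing P. falciparum (2% hematocrit, 0.05% parasitemia final) for 96 hours, 37 C in 5% CO2. Growth inhibition scored as decreased luciferase luminescence.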
SARS PLpro yeast: SARS-CoV PLP inhibition in yeast; S. cerevisiae expressing SARS-CoV PLpro, growth rescue; Potency, µM (doses to about 32.9 µM), for the others: top-dose activity, positive = growth rescue, usual class: activators; 0.19% of 330,000 active; AID 485353; calls by dose curve; also: 0% is about no effect; nearly all actives have a fitted effect of over 55% in size
AmpC inh no detg: inhibitors of E. coli AmpC beta-lactamase without detergent. AmpC nitrocefin hydrolysis, absorbance 480 nm, 0.0001% Triton. Potency, µM (top dose mostly 57.1 µM), for the others: at the highest dose activity change, negative = inhibition, usual class: inhibitors. AID 485341. 0.52% of 330,000 active. P00811;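 also: plate controls were no compound for no effect and no enzyme for full effect; nearly all actives have a fitted effect of over 20% in size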
Target sequence (P00811 whole entry, looked up): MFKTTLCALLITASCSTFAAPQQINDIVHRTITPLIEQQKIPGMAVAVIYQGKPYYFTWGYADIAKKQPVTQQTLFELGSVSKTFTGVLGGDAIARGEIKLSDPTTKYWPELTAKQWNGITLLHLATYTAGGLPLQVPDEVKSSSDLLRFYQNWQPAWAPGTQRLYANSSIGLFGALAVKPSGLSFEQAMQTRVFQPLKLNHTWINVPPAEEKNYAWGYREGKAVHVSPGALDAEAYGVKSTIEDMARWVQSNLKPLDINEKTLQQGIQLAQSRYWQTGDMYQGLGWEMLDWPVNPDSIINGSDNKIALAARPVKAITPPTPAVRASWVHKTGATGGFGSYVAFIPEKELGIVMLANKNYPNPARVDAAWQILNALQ
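AmpC (5.3 nM in the dispensed reagent) in 20 mM phosphate pH 7.0 with 0.01% (detergent screen) or 0.0001% Triton X-100 was preincubated with compounds for 15 min at room temperature. Nitrocefin was then added from an 800 uM solution, and hydrolysis was followed at 480 nm.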
Sm TGR inh: blocks Schistosoma mansoni thioredoxin glutathione reductase. Potency, µM (series often up to 114 µM), for the others: at the highest dose activity change, negative = inhibition, actives largely listed as inhibitors. AID 485364. 3% of 360,000 active. purified TGR, DTNB reduction, TNB absorbance 405 nm. Q962Y6; also: % is scaled to controls: 0 for no effect and ±100 for the full control effect; nearly all actives have a fitted effect of over 60% in size
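Kinetic colorimetric format: TGR-catalysed, NADPH-driven DTNB reduction monitored via TNB absorbance. Enzyme dispensed at 20 nM; compound exposure 15 min at room temperature before reaction start.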
AmpC inh detg: blocks E. coli AmpC beta-lactamase in detergent assay; AmpC hydrolysis of nitrocefin, absorbance 480 nm, 0.01% Triton; Potency, µM (top dose mostly 114 µM), without a hit: at the top dose activity change, negative = inhibition, actives largely listed as inhibitors; 0.041% of 370,000 active; P00811;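 also: 0% = no-compound wells and -100% = no-enzyme wells; nearly all actives have a fitted effect of over 25% in size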
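20 mM phosphate pH 7.0 + 0.01% (detergent screen) or 0.0001% Triton X-100; 5.3 nM AmpC reagent; cpd preinc 15 min RT; nitrocefin (800 uM stock) to start; A480 q20 s × 4 min; Activity was normalised to no-enzyme and no-compound control wells.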
* marks the source's active call; other numbers are inactive results; ? = inconclusive; nt = no result given; [ ] = remark or other dose. Unless noted, calls follow the shape of the dose curve; as a rule, active = well fitted curve in the direction sought with a large enough effect; inconclusive = small, poorly fitted or top-dose-only effect, or another doubt; inactive = no such curve, though single readings can be large; an effect the other way counts as inactive or inconclusive. Potency is read from the fitted curve at half-maximal effect.

SMILES	Pf growth 48h	Pf growth 96h	SARS PLpro yeast	AmpC inh no detg	Sm TGR inh	AmpC inh detg
Fc1ccc(COc2ccc(Br)cc2CNCc2ccncc2)cc1	8.3µM*	?	-23%	19%	0%	1%
COc1ccc(-c2cc3ccc(O)c(CN4CCC(C)CC4)c3oc2=O)cc1	nt	nt	nt	nt	-5%	0%
NCCc1c(-c2ccccc2)n(-c2ccccc2)c2ccccc12	15µM*	?	-4%	28%	4%	2%
Cc1ccc(C(=O)Nc2cc(=O)n(C)c(=O)n2C)o1	13%	5%	-33%	-17%	-15%	-1%
COc1ccc(Cl)cc1NC(=O)Cn1c(=O)oc2ccccc21	7%[0.00184 µM]	5%	0%	-19%	3%	-6%
Cc1cccc(N2CCN(C(=O)CC(NC(=O)c3ccccc3Cl)c3ccccc3)CC2)c1C (stereo not given)	?	?	-19%	-7%	1%	0%
N#C/C(=N/Nc1ccc(OC(F)(F)F)cc1)C(N)=S	6.6µM*	1.7µM*	-7%	-33%	-18%	-6%
Cc1nc(Nc2ccc(F)cc2)[nH]c(=O)c1CCC(C)C	5.9µM*	nt	-81%	-17%	-12%	-3%
COc1ccccc1NC(=O)Cn1c(=O)n(-c2cccc(Cl)c2)c(=O)c2sc3ccccc3c21	nt	nt	nt	nt	-2%	0%
CCOc1ccccc1NC(=O)CN(c1ccc(OC)cc1)S(=O)(=O)c1c(C)noc1C	9.3µM*	?	-21%	56%	-32%	?
Cc1ccc2c(CN3CCN(CCO)CC3)cc(=O)oc2c1C	0%	nt	-16%	-9%	1%	1%
Cc1c(C(=O)NC2CCCc3ccccc32)oc2ccc(S(=O)(=O)N3CCCCC3)cc12 (stereo not given)	?	1.9µM*	-7%	-30%	-1%	?
CC(=O)n1c(-c2ccccc2)c(CO)c2ccccc21	31%	?	-17%	-15%	-1%	3%
COc1cccc(NC(=S)N(CCc2nc3cc(C)c(C)cc3[nH]2)Cc2cccnc2)c1	?	12µM*	-5%	-15%	-15%	-9%
CN(C[C@H](Cc1ccccc1)N(C[C@H](Cc1ccccc1)N(CC1(c2ccccc2)CC1)N=O)N=O)N=O	?	10µM*	1%	-25%	?	-3%
CNC[C@H](O)c1ccc(OC(=O)C(C)(C)C)c(OC(=O)C(C)(C)C)c1	?	3.2µM*	nt	nt	nt	nt
COc1ccc(C(NC(=O)CC(C)C)c2c(O)ccc3ccccc23)cc1 (stereo not given)	?	209%	0%	-41%	6%	-5%
COC(=O)c1ccc(/C=C/c2c(-c3ccc(OC)cc3)oc3ccccc23)cc1	-73%	?	-9%	-13%	-2%	?
COc1cc(OC)cc(C(=O)NCc2ccc3c(c2)OCO3)c1	3%	?	11%	-14%	9%	?
O=C(Cn1c(=O)oc2ccc(Cl)cc21)NC1CCCCC1	-23%	9.3µM*	-3%	-5%	-1%	-8%
CCOc1ccc(C(=O)NC(C(=O)NCCc2ccc(OC(F)F)cc2)C(C)C)cc1 (stereo not given)	-6%	?	9%	4%	-1%	-1%
Brc1cnc2nc[nH]c2c1	14%	19%	-1%	-13%	9%	-3%
CC(C)COC(=O)n1c(=O)oc2cc(S(=O)(=O)N3CCCCC3)ccc21	8.3µM*	nt	4%	-26%	2%	?
Cc1cc(C)cc(OCC(=O)NC2CCCc3ccccc32)c1 (stereo not given)	?	8.3µM*	nt	6%	-3%	-2%
CCSc1ccccc1C(=O)N1CCN(c2ccc([N+](=O)[O-])cc2)CC1	-27%	37%	-1%	19%	nt	-4%
SMILES	Pf growth 48h	Pf growth 96h	SARS PLpro yeast	AmpC inh no detg	Sm TGR inh	AmpC inh detg
O=P(c1ccccc1)(c1nc2ccccc2s1)N1CCOCC1 (stereo not given)	-11%	nt	1%	-7%	50µM*	-2%
CCc1cccc(-n2nnc(-c3nc(-c4cccs4)no3)c2N)c1	nt	nt	nt	nt	1%	-13%
CCN(CC)c1ccc(NC(=O)C(C)C)cc1	22%	118%	4%	-2%	-16%	?
CNCC(O)c1ccc(OC(=O)C(C)(C)C)c(OC(=O)C(C)(C)C)c1 (stereo not given)	?	?	nt	48%	-8%	?
COC(=O)C1=C(C)N(c2ccc(OC)cc2)C(C)=C(C(=O)OC)C1c1ccc(OC)cc1	?	?	-11%	27%	5%	5%
Cc1cccc(C(=O)NC(=O)Nc2ccc(-c3cc(C(F)(F)F)nn3-c3ccccc3)cc2)c1	nt	nt	nt	nt	17%	8%
CN(C[C@H](Cc1ccccc1)N(C[C@H](CC1CCCCC1)N(CCc1ccccc1)N=O)N=O)N=O	-2%	?	4%	-17%	-35%	10%
COc1ccc(NC(=O)CN(c2cc(C)cc(C)c2)S(=O)(=O)c2c(C)noc2C)cc1OC	?	12µM*	11%	127%	-13%	-7%
CO/N=C(\C(=O)N[C@@H]1C(=O)N2C(C(=O)[O-])=C(C[n+]3cccc4c3CCC4)CS[C@H]12)c1csc(N)n1	-18%	-24%	nt	nt	nt	nt
c1ccc2cc(CSCc3nc4ccccc4[nH]3)ccc2c1	13µM*	?	-65%	-36%	-1%	-10%
CCCCOC(=O)NS(=O)(=O)c1sc(CC(C)C)cc1-c1ccc(Cn2c(CC)nc3c(C)cc(C)nc32)cc1	15µM*	?	9%	91%	7%	?
Cc1csc(NC(=O)C2CCN(S(=O)(=O)c3ccc4c(c3)oc(=O)n4C)CC2)n1	nt	3.3µM*	-4%	-5%	2%	?
O=S(=O)(c1ccc(Br)cc1)c1nc(-c2ccccc2)oc1NCCN1CCOCC1	?	9.3µM*	-6%	30%	-5%	-3%
Cc1ccc(N(CC(=O)NCc2ccc(F)cc2)S(=O)(=O)c2cccs2)cc1	nt	4.7µM*	5%[6.58 µM]	-14%	-10%	-12%
Cc1nc2ccccn2c(=O)c1NC(=O)c1ccc(C(F)(F)F)cc1	nt	nt	nt	nt	3%	18%
Cc1cc(C)cc(N(CC(=O)NCC2CCCO2)C(=O)CCC(=O)Nc2nccs2)c1 (stereo not given)	14%	17%	0%	-6%	2%	2%
O=C(NC1CCCc2ccccc21)c1cn2ccccc2n1 (stereo not given)	8%	1%	-2%	-13%[11.4 µM]	1%	-8%
CCCCC(=O)NC(c1ccco1)c1c(O)ccc2ccccc12 (stereo not given)	12µM*	?	4%	-28%	0%	-9%
O=S(=O)(c1ccccc1)c1nc(-c2cccs2)oc1NCCCn1ccnc1	0%	187%	8%	-16%	?	?
